Results reported in PubChem BioAssay (Tox21).
Results filed as inconclusive are left out. Calls of active or inactive are those of the source. Calls follow the shape of the dose curve; as a rule, active = well fitted cell-killing curve with a large enough effect in the repeat runs; inconclusive = weak or mixed curves; inactive = flat fitted curve, though single readings scatter.

Assay: qHTS RealTime-Glo MT Cell Viability Assay in HepG2 cells - 16 hour (AID 1224885); also: nearly all actives have a fitted effect of over 50% in size
Conditions: RealTime-Glo luminescence; series mostly up to 76.8 µM; activity change, negative = cytotoxic: at the top concentration
Text: U.S. Tox21 Program National Center for Advancing Translational Sciences [NCATS] NIH Chemical Genomics Center [NCGC] U.S. Environmental Protection Agency [EPA] National Institutes of Environmental Health Sciences [NIEHS] National Toxicology Program [NTP] U.S. Food and Drug Administration [FDA] Tox21 Assay Overview: Measure of cell viability is critical in the cell-base assay. Analysis of cell viability is necessary for the characterization of cell responses to cytotoxic drugs and environmental stress. A RealTime-Glo MT Cell Viability Assay to monitor cell viability in real time of continues cell culture during 40 hours of compound treatment was used to screen Tox21 10K library compounds in HepG2 cells. The RealTime-Glo MT Cell Viability Assay is a nonlytic, homogeneous, bioluminescent method to measure cell viability in real time using a simple, plate-based method. The assay involves adding NanoLuc luciferase and a cell-permeant prosubstrate to cells in culture. Viable cells reduce the proprietary prosubstrate to generate a substrate for NanoLuc luciferase. This substrate diffuses from cells into the surrounding culture medium, where it is rapidly used by the NanoLuc Enzyme to produce a luminescent signal. The signal correlates with the number of viable cells, making the assay well suited for cytotoxicity studies.
Tox21 Assay Protocol Summary: The mixture of HepG2 cell suspension and reagents were dispensed at 600cells/6 ul/well in 1536-well tissue culture treated black solid bottom plates using a Multidrop dispenser. After the assay plates were incubated at a 37 C/5% CO2 incubator for 5 hours, 23 nL of compounds dissolved in DMSO, positive and negative controls was transferred to the assay plate by a pintool work station. The plates were incubated at 37 C for 40 hours. The luminescence intensity were measured at 0h, 8h, 16h, 24h, 32h and 40h time points using ViewLux plate reader during compound treatment.
% is scaled to controls: 0 for no effect and ±100 for the full control effect.

| Compound | activity change, negative = cytotoxic |
| --- | --- |
| CC(CC(C#N)(c1ccccc1)C(C)C)N(C)C (stereo not given) | 2.36% [at 35.3 µM] (inactive) |
| O=C(O)c1c2ccccc2cc2ccccc12 | 1.83% (inactive) |
| Nc1nc(Cl)nc2c1ncn2[C@H]1C[C@H](O)[C@@H](CO)O1 | 3.25% (inactive) |
| CCCCCCCCC(=O)OCC(C)OC(=O)CCCCCCCC (stereo not given) | 2.98% (inactive) |
| O=C(O)c1cccnc1Nc1cccc(C(F)(F)F)c1 | 0.547% [at 35.3 µM] (inactive) |
| CCCCCCCCCCCCCCCCCCCl | -0.256% [at 6.97 µM] (inactive) |
| CC1(C)[C@@H]2CC[C@]3(C2)[C@@H]1C(=O)CCC3(C)C | 0.651% (inactive) |
| CCN(CCCCOC(=O)c1ccc(OC)c(OC)c1)C(C)Cc1ccc(OC)cc1 (stereo not given) | -12.3% [at 35.3 µM] (inactive) |
| CC(Cc1ccccc1)(NC(=O)CN)c1ccccc1 (stereo not given) | 2.04% [at 35.3 µM] (inactive) |
| CCC1=C(C)CN(C(=O)NCCc2ccc(S(=O)(=O)NC(=O)NC3CCC(C)CC3)cc2)C1=O (stereo not given) | -1.3% [at 35.3 µM] (inactive) |
| CCOc1ccccc1O | -4.93% (inactive) |
| CC1=CC(=C(c2ccc(N)cc2)c2ccc(N)cc2)C=CC1=N | 0.128% [at 6.97 µM] (inactive) |
| CC(C)(C)N | 1.27% (inactive) |
| COc1cccc([C@H](O)C2CCN(CCc3ccc(F)cc3)CC2)c1OC | -4.68% (inactive) |
| NC(=O)c1cc[n+](CC2=C(C(=O)[O-])N3C(=O)[C@@H](NC(=O)Cc4cccs4)[C@H]3SC2)cc1 | 8.09% [at 35.3 µM] (inactive) |
| CC[C@H](NC(C)C)[C@H](O)c1ccc(O)c2[nH]c(=O)ccc12 | 3.33% [at 35.3 µM] (inactive) |
| CCCCCCCCCCCCCCCCN | 7.82% [at 35.3 µM] (inactive) |
| CCC(C)C1N=C(C)C(C)S1 (stereo not given) | 2.61% (inactive) |
| Cc1ccc(NC(=O)c2ccc(CN3CCN(C)CC3)cc2)cc1Nc1nccc(-c2cccnc2)n1 | -17.1% [at 35.3 µM] (inactive) |
| CC(=O)OCC(=O)[C@@]1(O)CC[C@H]2[C@@H]3CCC4=CC(=O)C=C[C@]4(C)[C@@]3(F)[C@@H](O)C[C@@]21C | 0.297% [at 35.3 µM] (inactive) |

| Compound | activity change, negative = cytotoxic |
| --- | --- |
| CC(CCl)OC(C)CCl (stereo not given) | -0.342% (inactive) |
| CCCCCC1CCC(=O)O1 (stereo not given) | 2.34% (inactive) |
| CC1(C)CC(=O)CC(C)(C)N1 | 2.59% (inactive) |
| CCCCCCCCCCCC(=O)OCC | 3.12% (inactive) |
| O=C(Cl)c1cc(Cl)cc(Cl)c1 | -1.56% (inactive) |
| CC(=O)CC/C=C(\C)CC/C=C(\C)CC/C=C(\C)CCC=C(C)C | 1.13% [at 35.3 µM] (inactive) |
| Cc1c(Cl)cccc1Nc1ccccc1C(=O)O | -0.173% [at 35.3 µM] (inactive) |
| Cc1ccc(NC=O)c(C)c1 | -0.126% (inactive) |
| C/C(=C\C(C)CC(C)CC(C)C)C1CC(=O)OC1=O (stereo not given) | 2.07% (inactive) |
| Nc1ncnc2c1ncn2[C@@H]1O[C@H](CO)[C@@H](O)[C@H]1O | -5.92% [at 35.3 µM] (inactive) |
| O=Cc1ccc(Cl)c([N+](=O)[O-])c1 | -3.73% (inactive) |
| O=P(c1ccccc1)(c1ccccc1)c1ccccc1 | 0.856% (inactive) |
| O=C1C=CCCC1 | 2.28% (inactive) |
| O=C1OC(=O)C2CC=CCC12 (stereo not given) | 1.02% (inactive) |
| CCCCCCCCCCCCCCCCC(=O)O | -0.33% [at 35.3 µM] (inactive) |
| COC=O | 5.42% [at 6.97 µM] (inactive) |
| Nc1ccc(-c2ccc(F)cc2)cc1 | 0.843% (inactive) |
| FC(F)(Cl)C(F)(Cl)Cl | -0.975% (inactive) |
| O=[N+]([O-])c1ccccc1CCO | 0.58% (inactive) |
| CC(C)CC(C)(C)C | -1.43% (inactive) |
